From the supplement of paper PMC4237247 come the findings set out here.

This assay deals with HeLa. Put plainly: percent cells in G1/S phase; higher = more G1/S content. The settings on record: 10 µM; 20 h; hit class: G2/M-phase inhibitor. Here is the method: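 HTS of 79,827 drug-like compounds at 10 uM. HeLa cells in 384-well plates were treated for 20 h, fixed, stained with Vybrant DyeCycle Green and scanned on an Acumen eX3 cytometer to give per-well cell cycle profiles. Only G2/M hits (>=67% G2/M) are listed.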
`COC(=O)Nc1nc2ccc(SC(C)C)cc2[nH]1` [Methiazole]: the “percent cells in G1/S phase” value worked out at 19.6%.
As for `CC(=O)O[C@H]1C(=O)[C@@]2(C)[C@H]([C@H](OC(=O)c3ccccc3)[C@]3(O)C[C@H](OC(=O)[C@H](O)[C@@H](NC(=O)c4ccccc4)c4ccccc4)C(C)=C1C3(C)C)[C@]1(OC(C)=O)CO[C@@H]1C[C@@H]2O` [Paclitaxel], the figure is 16.5%; as for `O=C(O)c1ccccc1SC1CC(=O)N(c2ccc(Br)cc2)C1=O` (centres undefined), 17.9%.
As for `O=c1[nH]c(/C=C/c2ccccc2)nc2ccccc12`, the “percent cells in G1/S phase” value turned out to be 24.1%.
For the compound `O=c1[nH]c(/C=C/c2ccccc2F)nc2ccccc12`, the “percent cells in G1/S phase” value stood at 19.2%.
On to `COc1ccc(/C=C/c2ccc3cccc(O)c3n2)cc1C`, for which the “percent cells in G1/S phase” value worked out at 22.4%.
As for `COc1ccccc1NC1=CC(=O)CC(c2ccccc2)C1` (centres undefined), the figure is 21.6%.
`CC(=O)Nc1ccc(Nc2nc(-c3c(C)nc4ccccn34)cs2)cc1`: the “percent cells in G1/S phase” value turned out to be 14.3%.
On to `COc1cc(-c2onc3ccc(Cl)cc23)cc(OC)c1OC`, for which the “percent cells in G1/S phase” value was 15.6%.
As to `O=C(CSc1nc2ccc([N+](=O)[O-])cc2s1)c1ccc(Cl)cc1`, the “percent cells in G1/S phase” value amounted to 22.6%.
The figure for `COC(=O)Nc1nc2cc(Sc3ccccc3)ccc2[nH]1` [Fenbendazole] is 26.3%.
As for `COc1cc(NS(=O)(=O)c2ccc(NC(C)=O)cc2)c(OC)cc1Cl`, the figure is 23.2%; as for `COC(=O)Nc1nc2cc(C(=O)c3ccccc3)ccc2[nH]1` [Mebendazole], 22.1%; as for `CCN(CC)CCN1C(=O)C(=O)C(=C(O)c2ccccc2)C1c1ccccc1F` (centres undefined), 20.9%.
